Screening results as filed in PubChem BioAssay.
The list is not random: actives were taken first. Their share in the collection is about 2.4%.
FEN1 inh = human FEN1 inhibition. P39748. AID 588795. Recombinant FEN1 flap cleavage, fluorescence, 15 min. 390,000 tested, 0.35% active. Potency, µM (series often up to 114 µM), for the others: top-dose activity change, negative = inhibition, actives largely listed as inhibitors; note: % is set by controls: 0 for no effect and ±100 for the full control effect; nearly all actives have a fitted effect of over 65% in size
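Recombinant FEN1 (10 nM) was preincubated with pin-transferred compounds for 15 min at room temperature, then flap DNA substrate (50 nM final) was added. Plates were read at 0 and 15 min, and normalized concentration–response data were fitted to a four-parameter Hill equation.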
POLK inh = inhibitors of human DNA polymerase kappa | Q9UBT6 | purified Pol kappa, fluorescent DNA synthesis assay, 10 min | Potency, µM (doses to about 107 µM), without a hit: at the top dose activity, negative = inhibition, usual class: inhibitors | 400,000 tested, 0.53% active | AID 588579; note: % is set by controls: 0 for no effect and ±100 for the full control effect
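Inhibition of 10 nM Pol kappa is measured by a fluorescent read-out at 0 and 10 min following addition of 50 nM substrate (final), with a 15-min room-temperature compound preincubation.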
WRN inhibitor = WRN helicase (human) inhibition; Q14191; WRN helicase unwinding, fluorescent forked duplex, kinetic; Potency, µM (highest dose often 114 µM), for inactives: at the top dose activity change, negative = inhibition, actives largely listed as inhibitors; 360,000 tested, 0.46% active; AID 651768; note: % is set by controls: 0 for no effect and ±100 for the full control effect; nearly all actives have a fitted effect of over 55% in size
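Kinetic red-fluorescence monitoring (525/598 nm) tracks WRN helicase activity after 100 nM fluorophore-quencher forked duplex and 2 mM ATP are added to 20 nM enzyme pretreated 15 min at room temperature with compound.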
POLB inh = inhibitors of human DNA polymerase beta. 340,000 tested, 1.3% active. Pol beta primer extension/strand displacement, fluorescence kinetic. Potency, µM (highest dose often 114 µM), without a hit: at the highest dose activity change, negative = inhibition, most hits filed as inhibitors; note: % is set by controls: 0 for no effect and ±100 for the full control effect
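Kinetic readout of DNA synthesis with strand displacement by Pol beta. Compound and 10 nM enzyme sit 15 min at room temperature; 50 nM substrate starts the reaction, read immediately and at 10 min.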
Pol eta inh = inhibitors of human DNA polymerase eta | Q9Y253 | recombinant Pol eta, fluorescent DNA replication assay | Potency, µM (doses to about 114 µM), without a hit: top-dose activity change, negative = inhibition, actives largely listed as inhibitors | 390,000 tested, 1.2% active | AID 588591; note: % is set by controls: 0 for no effect and ±100 for the full control effect
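Fluorescent replication assay: 50 nM final substrate added after a 15 min room-temperature compound preincubation with 10 nM enzyme. Signal taken at 0 min and again at 10 min.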
Pol iota inh = blocks human DNA polymerase iota activity; AID 588590; 390,000 tested, 1% active; Q9UNA4; Pol iota fluorescent replication assay, 10 min; Potency, µM (titrated, usually from 115 µM), for the others: at the top dose activity, negative = inhibition, hits mostly inhibitors
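Fluorescent replication assay read twice, at 0 min and 10 min after adding 50 nM (final) substrate. Enzyme (10 nM) and compounds were first incubated 15 min at room temperature; enzyme-free buffer wells were negative controls.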
* hit, by the source's call; [ ] = remark or other dose. Calls come from the whole dose curve; as a rule, active = well fitted curve in the direction sought with a large enough effect; inconclusive = small, poorly fitted or top-dose-only effect, or another doubt; inactive = no such curve, though single readings can be large; an effect the other way counts as inactive or inconclusive. Potency is the fitted concentration of half-maximal effect.

How did CCN1CCN(c2cc(N3CCN(C(=O)c4ccco4)CC3)c3c4c(onc24)-c2ccccc2C3=O)CC1 do in these assays?
FEN1 inh: inconclusive; POLK inh: -17%; WRN inhibitor: 152%; POLB inh: -2%; Pol eta inh: -12%; Pol iota inh: 28µM*

What do the screens show for `C#CCOC(=O)c1ccccc1C(=O)O`?
FEN1 inh: -4%; POLK inh: -8%; WRN inhibitor: -3%; POLB inh: 0%; Pol eta inh: 6%; Pol iota inh: 79µM*

Results for OC[C@@H]1O[C@@H](O)[C@H](O)[C@H](O)[C@@H]1O ?
POLK inh: 16%[60.1 µM]

Results for S=c1[nH]nc(-c2cc(-c3ccco3)[nH]n2)n1-c1cccc2ccccc12 ?
FEN1 inh: -1%; POLK inh: -15%; WRN inhibitor: -33%; POLB inh: 25µM*; Pol eta inh: inconclusive; Pol iota inh: inconclusive

What do the screens show for `Cc1c(OCC(=O)NCC(O)c2ccccc2)ccc2c3c(c(=O)oc12)CCC3` (configuration not stated)?
FEN1 inh: 7%; POLK inh: 1%; WRN inhibitor: -3%; POLB inh: 9%; Pol eta inh: 5%; Pol iota inh: 36%

What do the screens show for `Cc1ccnc2ccc(N)cc12`?
FEN1 inh: -7%; POLK inh: -3%; Pol iota inh: 93%

What do the screens show for `CCCCCc1c2c(cc(O)c1C(=O)O)OC(=O)c1c(cc(OC)cc1C(=O)CCCC)O2`?
FEN1 inh: -22%; POLK inh: inconclusive; WRN inhibitor: inconclusive; POLB inh: 50µM*; Pol eta inh: 79µM*; Pol iota inh: inconclusive

What do the screens show for `N=C1/C(=C/c2coc3ccccc3c2=O)C(=O)N=C2SC(c3ccco3)=NN12`?
FEN1 inh: 32µM*; POLK inh: inconclusive; WRN inhibitor: 40µM*; POLB inh: -112%; Pol eta inh: 3.2µM*; Pol iota inh: inconclusive

What do the screens show for `CCc1nc2oc3cc(OC)ccc3c(=O)c2c(=O)n1Cc1ccco1`?
FEN1 inh: -4%; POLK inh: -41%; WRN inhibitor: -36%; POLB inh: 25µM*; Pol eta inh: -8%; Pol iota inh: inconclusive

Results for CCn1c(SCC(=O)Nc2cc(OC)ccc2OC)nc2c(c1=O)SCC2 ?
FEN1 inh: 0%; POLK inh: -4%; WRN inhibitor: inconclusive; POLB inh: 22µM*; Pol eta inh: -8%; Pol iota inh: -1%

How did COc1ccc(NC(=O)c2ccco2)cc1NC(=O)COc1ccc(C)cc1C do in these assays?
FEN1 inh: -4%; POLK inh: 2%; POLB inh: inconclusive; Pol eta inh: inconclusive; Pol iota inh: -7%

How did CC(=O)Nc1cccc(NC(=O)CSc2nnc(NC(=O)c3ccco3)s2)c1 do in these assays?
FEN1 inh: -7%; POLK inh: 0%; WRN inhibitor: -36%; POLB inh: 12%; Pol eta inh: inconclusive; Pol iota inh: 6%

How did COC(=O)[C@@H]1[C@H]2SC(C)(C)[C@H](C(=O)OC)N2C(=O)N1Cc1cc2ccccc2n1S(=O)(=O)c1ccccc1 do in these assays?
FEN1 inh: -22%; POLK inh: -7%; Pol iota inh: 3%

What do the screens show for `CCN1/C(=C/c2ccc3cccc(C)c3[n+]2CC)Sc2ccccc21`?
FEN1 inh: 40µM*; POLK inh: -10%; WRN inhibitor: inconclusive; POLB inh: 50µM*; Pol eta inh: -17%; Pol iota inh: inconclusive

Results for CC=C1C2C=C(C)CC1(N)c1ccc(=O)[nH]c1C2 (configuration not stated) ?
POLK inh: 2%[19.4 µM]

Results for CSCC[C@H](N)C(=O)N[C@@H](CCC(=O)O)C(=O)N[C@H](C(=O)NCC(=O)N[C@@H](Cc1c[nH]c2ccccc12)C(=O)N[C@@H](Cc1ccc(O)cc1)C(=O)N[C@@H](CCCNC(=N)N)C(=O)N[C@@H](CO)C(=O)N1CCC[C@H]1C(=O)N[C@@H](Cc1ccccc1)C(=O)N[C@@H](CO)C(=O)N[C@@H](CCCNC(=N)N)C(=O)N[C@H](C(=O)N[C@H](C(=O)N[C@@H](Cc1cnc[nH]1)C(=O)N[C@@H](CC(C)C)C(=O)N[C@@H](Cc1ccc(O)cc1)C(=O)N[C@@H](CCCNC(=N)N)C(=O)N[C@@H](CC(N)=O)C(=O)NCC(=O)N[C@@H](CCCCN)C(=O)O)C(C)C)C(C)C)C(C)C ?
POLK inh: 15%[60.1 µM]

Results for CN1CCN(C(=O)/C=C/c2ccc([N+](=O)[O-])o2)CC1 ?
FEN1 inh: 16%; POLK inh: -10%; WRN inhibitor: 3%; POLB inh: 39%; Pol eta inh: -21%; Pol iota inh: -10%

Results for COc1ccc(N2CCN(S(=O)(=O)c3ccc4c(c3)CC(C)N4C(C)=O)CC2)cc1 (configuration not stated) ?
FEN1 inh: -6%; POLK inh: -16%; POLB inh: 2%; Pol eta inh: -12%; Pol iota inh: 0%

How did COc1cc(OC)c(/C=C/c2ccc3ccccc3[n+]2C)c(OC)c1 do in these assays?
FEN1 inh: 25µM*; POLK inh: -33%; Pol iota inh: inconclusive

How did CN(C)CC/C=C1\c2ccccc2COc2ccc(CC(=O)O)cc21 do in these assays?
POLK inh: -6%[60.1 µM]

How did COC(=O)CCC(=O)OC1(C)C(=O)C=C2C=C(C3CC3)N(CCCOC(C)C)C=C2C1=O (configuration not stated) do in these assays?
FEN1 inh: 0%; POLK inh: -33%; WRN inhibitor: -3%[57.1 µM]; POLB inh: 22%; Pol eta inh: 89µM*; Pol iota inh: inconclusive

Results for O=S(=O)(c1cccc(Cl)c1)N1CCN(c2nc(-c3cccs3)nc3ccccc23)CC1 ?
FEN1 inh: 16%; POLK inh: 3%; Pol iota inh: 28%

Results for c1cncc(CNc2cc(-c3ccc4c(c3)OCO4)ncn2)c1 ?
POLK inh: -13%[60.1 µM]

Results for CCOc1ccc(NC(=O)Cn2c(=O)n(Cc3ccccc3)c(=O)c3c4c(sc32)CN(C(C)=O)CC4)cc1 ?
FEN1 inh: -5%; POLK inh: -3%; POLB inh: 12%; Pol eta inh: -25%; Pol iota inh: 30%
